Assays:
Test in all cases: DAPPL (digital affinity profiling via proximity ligation, sequencing); 10 mM Tris-HCl pH 7.5, 50 mM NaCl, 1 mM DTT, 4% glycerol, room temperature, 30 min; GST-TFs on glutathione beads, 16-mer random dsDNA library, 0.1% formaldehyde crosslink after washing; high values mean tight binding
FEV = biological target: T1, FEV (Homo sapiens, UniProt Q99581 1-238); conditions: protein: recombinant; tags: N-terminal GST; dsDNA, one strand shown
T1 sequence: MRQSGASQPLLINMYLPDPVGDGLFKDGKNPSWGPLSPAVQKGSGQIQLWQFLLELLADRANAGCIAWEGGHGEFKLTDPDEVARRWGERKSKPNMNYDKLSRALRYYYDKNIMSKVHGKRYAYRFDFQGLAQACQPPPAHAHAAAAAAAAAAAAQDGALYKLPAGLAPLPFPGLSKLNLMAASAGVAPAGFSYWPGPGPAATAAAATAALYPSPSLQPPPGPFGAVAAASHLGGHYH
How it was run: (§1)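 After expression in yeast as GST fusions, human transcription factors were bound to glutathione beads, DNA-barcoded and mixed with a tag-only sample. The pools were incubated with 200 nmole of a 16-mer random double-stranded DNA library in Tris/NaCl/DTT/glycerol buffer (30 min, room temperature), washed and crosslinked with 0.1% formaldehyde. Proximity ligation with BsaI/T4 ligase ran for 1 h at 37 °C, before PCR amplification and sequencing on an Illumina NextSeq500. Binding signal is a hexamer's read frequency for a factor divided by its frequency for the tag-only sample.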

ETV5 = ETV5 (Homo sapiens, UniProt P41161 1-510); conditions: protein: recombinant; tags: N-terminal GST; dsDNA, one strand shown
How it was run: as §1

HSF1 = HSF1 (Homo sapiens, UniProt Q00613 1-529); conditions: protein: recombinant; tags: N-terminal GST; chain copies: 3; dsDNA, one strand shown
How it was run: as §1

SPIC = biological target: T2, SPIC (Homo sapiens, UniProt Q8N5J4 1-248); conditions: protein: recombinant; tags: N-terminal GST; dsDNA, one strand shown
T2 sequence: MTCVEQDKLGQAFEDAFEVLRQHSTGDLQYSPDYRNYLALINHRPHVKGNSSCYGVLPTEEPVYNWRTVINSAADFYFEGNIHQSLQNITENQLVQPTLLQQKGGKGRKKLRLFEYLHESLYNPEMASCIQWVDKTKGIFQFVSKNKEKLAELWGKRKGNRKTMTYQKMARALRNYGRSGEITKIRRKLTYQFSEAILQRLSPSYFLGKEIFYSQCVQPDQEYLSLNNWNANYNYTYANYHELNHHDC
How it was run: as §1

ELF4 = ELF4 (Homo sapiens, UniProt Q99607 1-663); conditions: protein: recombinant; tags: N-terminal GST; dsDNA, one strand shown
How it was run: as §1

ELK4 = biological target: T3, ELK4 (Homo sapiens, UniProt P28324-2 1-405); conditions: protein: recombinant; tags: N-terminal GST; dsDNA, one strand shown
T3 sequence: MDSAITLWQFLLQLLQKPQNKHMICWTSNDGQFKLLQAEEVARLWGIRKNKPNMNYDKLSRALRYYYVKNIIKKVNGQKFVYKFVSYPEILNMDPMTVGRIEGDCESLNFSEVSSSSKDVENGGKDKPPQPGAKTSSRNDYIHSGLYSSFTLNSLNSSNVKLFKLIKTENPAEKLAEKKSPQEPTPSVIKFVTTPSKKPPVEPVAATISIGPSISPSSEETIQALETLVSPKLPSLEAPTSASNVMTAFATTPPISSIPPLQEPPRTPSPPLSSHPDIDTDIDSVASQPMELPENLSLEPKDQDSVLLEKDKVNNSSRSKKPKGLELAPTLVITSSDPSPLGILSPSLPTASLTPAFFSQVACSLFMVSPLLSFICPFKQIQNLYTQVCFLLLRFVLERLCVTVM
How it was run: as §1

ETV2 = biological target: T4, ETV2 (Homo sapiens, UniProt O00321 1-342); conditions: protein: recombinant; tags: N-terminal GST; dsDNA, one strand shown
T4 sequence: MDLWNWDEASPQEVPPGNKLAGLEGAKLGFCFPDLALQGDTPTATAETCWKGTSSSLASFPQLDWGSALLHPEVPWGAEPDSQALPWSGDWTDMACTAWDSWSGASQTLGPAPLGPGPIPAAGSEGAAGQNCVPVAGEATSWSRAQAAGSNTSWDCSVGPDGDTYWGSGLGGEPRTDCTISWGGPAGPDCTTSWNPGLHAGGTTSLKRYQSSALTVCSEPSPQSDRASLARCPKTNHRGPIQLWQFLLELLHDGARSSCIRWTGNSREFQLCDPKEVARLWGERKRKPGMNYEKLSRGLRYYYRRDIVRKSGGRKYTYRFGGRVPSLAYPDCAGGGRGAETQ
How it was run: as §1

ELF3 = biological target: T5, ELF3 (Homo sapiens, UniProt P78545 1-371); conditions: protein: recombinant; tags: N-terminal GST; dsDNA, one strand shown
T5 sequence: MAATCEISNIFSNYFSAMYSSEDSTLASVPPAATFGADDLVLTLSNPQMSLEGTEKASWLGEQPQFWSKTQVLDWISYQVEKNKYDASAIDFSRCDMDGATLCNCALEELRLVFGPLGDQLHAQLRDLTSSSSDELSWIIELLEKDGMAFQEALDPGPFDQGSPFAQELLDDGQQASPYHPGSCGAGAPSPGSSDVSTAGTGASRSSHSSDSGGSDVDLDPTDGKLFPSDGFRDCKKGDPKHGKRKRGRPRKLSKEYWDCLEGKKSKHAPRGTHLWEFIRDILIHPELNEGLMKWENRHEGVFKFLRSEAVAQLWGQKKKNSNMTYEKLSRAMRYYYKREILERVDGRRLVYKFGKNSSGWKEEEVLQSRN
How it was run: as §1

CRX = CRX (Homo sapiens, UniProt O43186 1-299); conditions: protein: recombinant; tags: N-terminal GST; dsDNA, one strand shown
How it was run: as §1

ETV1 = ETV1 (Homo sapiens, UniProt P50549 1-477); conditions: protein: recombinant; tags: N-terminal GST; dsDNA, one strand shown
How it was run: as §1

ERF = biological target: T6, ERF (Homo sapiens, UniProt P50548 1-548); conditions: protein: recombinant; tags: N-terminal GST; dsDNA, one strand shown
T6 sequence: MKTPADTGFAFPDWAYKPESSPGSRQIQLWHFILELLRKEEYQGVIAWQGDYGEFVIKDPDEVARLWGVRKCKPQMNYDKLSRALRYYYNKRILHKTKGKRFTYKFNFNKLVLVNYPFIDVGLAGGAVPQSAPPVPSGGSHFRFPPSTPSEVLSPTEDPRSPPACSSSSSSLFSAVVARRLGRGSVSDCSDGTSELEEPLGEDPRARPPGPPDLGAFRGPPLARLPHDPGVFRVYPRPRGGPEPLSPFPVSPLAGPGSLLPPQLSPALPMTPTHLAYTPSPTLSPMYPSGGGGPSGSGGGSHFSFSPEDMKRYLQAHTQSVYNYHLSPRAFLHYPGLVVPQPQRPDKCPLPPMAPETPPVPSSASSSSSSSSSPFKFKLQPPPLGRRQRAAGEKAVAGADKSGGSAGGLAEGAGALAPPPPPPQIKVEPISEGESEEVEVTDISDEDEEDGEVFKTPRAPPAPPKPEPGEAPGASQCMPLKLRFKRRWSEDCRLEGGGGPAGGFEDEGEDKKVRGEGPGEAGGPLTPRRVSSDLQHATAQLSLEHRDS
How it was run: as §1

ETV3L = biological target: T7, ETV3L (Homo sapiens, UniProt Q6ZN32 1-361); conditions: protein: recombinant; tags: N-terminal GST; dsDNA, one strand shown
T7 sequence: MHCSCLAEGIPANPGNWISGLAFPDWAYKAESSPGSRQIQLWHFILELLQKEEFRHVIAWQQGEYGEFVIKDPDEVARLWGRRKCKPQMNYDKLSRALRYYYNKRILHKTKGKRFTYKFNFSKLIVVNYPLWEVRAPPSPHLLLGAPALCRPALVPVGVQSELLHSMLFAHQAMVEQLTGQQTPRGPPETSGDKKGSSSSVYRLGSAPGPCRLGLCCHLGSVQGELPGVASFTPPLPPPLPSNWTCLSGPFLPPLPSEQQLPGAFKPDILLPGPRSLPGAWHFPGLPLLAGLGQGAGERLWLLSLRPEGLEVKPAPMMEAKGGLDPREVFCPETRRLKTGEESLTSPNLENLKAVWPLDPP
How it was run: as §1

ETS2 = biological target: T8, ETS2 (Homo sapiens, UniProt P15036 1-469); conditions: protein: recombinant; tags: N-terminal GST; dsDNA, one strand shown
T8 sequence: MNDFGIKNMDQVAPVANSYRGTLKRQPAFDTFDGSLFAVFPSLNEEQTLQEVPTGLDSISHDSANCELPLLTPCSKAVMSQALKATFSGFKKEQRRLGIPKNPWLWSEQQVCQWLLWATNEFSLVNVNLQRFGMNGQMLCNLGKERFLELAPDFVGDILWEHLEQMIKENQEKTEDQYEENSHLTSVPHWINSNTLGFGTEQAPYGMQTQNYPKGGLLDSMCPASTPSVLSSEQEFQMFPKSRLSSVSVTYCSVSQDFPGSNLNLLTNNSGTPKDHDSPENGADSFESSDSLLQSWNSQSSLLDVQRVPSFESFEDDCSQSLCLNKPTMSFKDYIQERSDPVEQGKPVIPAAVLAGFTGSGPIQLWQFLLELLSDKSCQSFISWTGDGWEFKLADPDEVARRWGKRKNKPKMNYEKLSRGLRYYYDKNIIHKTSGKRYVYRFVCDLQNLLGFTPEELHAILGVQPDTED
How it was run: as §1

SPDEF = biological target: T9, SPDEF (Homo sapiens, UniProt O95238 1-335); conditions: protein: recombinant; tags: N-terminal GST; dsDNA, one strand shown
T9 sequence: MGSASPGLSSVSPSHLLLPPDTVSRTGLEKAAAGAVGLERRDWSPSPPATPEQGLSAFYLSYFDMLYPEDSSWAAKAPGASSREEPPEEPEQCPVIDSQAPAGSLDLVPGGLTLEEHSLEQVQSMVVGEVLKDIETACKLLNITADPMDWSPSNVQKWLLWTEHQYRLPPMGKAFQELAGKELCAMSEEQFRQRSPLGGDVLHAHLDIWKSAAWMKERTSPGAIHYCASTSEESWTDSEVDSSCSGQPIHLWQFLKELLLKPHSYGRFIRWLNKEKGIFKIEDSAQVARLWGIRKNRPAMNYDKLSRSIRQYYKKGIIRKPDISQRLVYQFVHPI
How it was run: as §1

ETV7 = biological target: T10, ETV7 (Homo sapiens, UniProt Q9Y603 1-341); conditions: protein: recombinant; tags: N-terminal GST; dsDNA, one strand shown
T10 sequence: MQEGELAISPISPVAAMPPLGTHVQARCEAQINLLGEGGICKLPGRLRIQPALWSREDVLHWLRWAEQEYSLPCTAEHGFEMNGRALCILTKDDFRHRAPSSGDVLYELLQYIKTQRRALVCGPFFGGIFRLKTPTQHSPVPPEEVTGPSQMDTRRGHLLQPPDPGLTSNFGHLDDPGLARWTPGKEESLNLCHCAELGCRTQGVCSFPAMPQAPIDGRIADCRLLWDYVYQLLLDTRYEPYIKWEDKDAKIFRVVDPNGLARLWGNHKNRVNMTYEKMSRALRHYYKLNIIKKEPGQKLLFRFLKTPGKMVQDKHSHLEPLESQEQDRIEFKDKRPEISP
How it was run: as §1

ELF5 = biological target: T11, ELF5 (Homo sapiens, UniProt Q9UKW6-2 1-255); conditions: protein: recombinant; tags: N-terminal GST; dsDNA, one strand shown
T11 sequence: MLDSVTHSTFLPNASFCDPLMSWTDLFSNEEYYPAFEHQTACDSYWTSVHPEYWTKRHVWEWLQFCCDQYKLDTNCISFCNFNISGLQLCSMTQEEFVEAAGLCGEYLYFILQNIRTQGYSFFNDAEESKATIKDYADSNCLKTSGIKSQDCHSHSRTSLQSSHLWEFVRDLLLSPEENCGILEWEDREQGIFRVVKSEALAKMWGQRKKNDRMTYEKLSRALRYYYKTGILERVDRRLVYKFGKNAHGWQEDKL
How it was run: as §1

ETV3 = biological target: T12, ETV3 (Homo sapiens, UniProt P41162-2 1-143); conditions: protein: recombinant; tags: N-terminal GST; dsDNA, one strand shown
T12 sequence: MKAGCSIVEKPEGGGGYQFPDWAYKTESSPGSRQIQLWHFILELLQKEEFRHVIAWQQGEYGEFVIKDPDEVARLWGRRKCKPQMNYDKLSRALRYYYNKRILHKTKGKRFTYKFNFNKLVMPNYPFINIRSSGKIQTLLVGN
How it was run: as §1

ETV6 = ETV6 (Homo sapiens, UniProt P41212 1-452); conditions: protein: recombinant; tags: N-terminal GST; dsDNA, one strand shown
How it was run: as §1

ETV6, sequence (P41212 whole entry): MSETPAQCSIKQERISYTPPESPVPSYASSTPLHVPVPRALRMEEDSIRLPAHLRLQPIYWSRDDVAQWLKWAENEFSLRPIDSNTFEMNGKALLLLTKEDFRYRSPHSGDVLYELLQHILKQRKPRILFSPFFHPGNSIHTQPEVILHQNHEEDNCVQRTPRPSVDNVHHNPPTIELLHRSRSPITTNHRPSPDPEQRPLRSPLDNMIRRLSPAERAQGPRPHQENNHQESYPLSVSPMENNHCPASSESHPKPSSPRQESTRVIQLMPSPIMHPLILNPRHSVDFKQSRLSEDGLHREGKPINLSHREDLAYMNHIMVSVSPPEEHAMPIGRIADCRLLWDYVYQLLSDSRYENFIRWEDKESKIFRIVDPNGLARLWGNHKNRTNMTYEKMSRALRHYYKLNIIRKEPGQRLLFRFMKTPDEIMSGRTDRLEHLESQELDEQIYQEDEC
HSF1, sequence (Q00613 whole entry): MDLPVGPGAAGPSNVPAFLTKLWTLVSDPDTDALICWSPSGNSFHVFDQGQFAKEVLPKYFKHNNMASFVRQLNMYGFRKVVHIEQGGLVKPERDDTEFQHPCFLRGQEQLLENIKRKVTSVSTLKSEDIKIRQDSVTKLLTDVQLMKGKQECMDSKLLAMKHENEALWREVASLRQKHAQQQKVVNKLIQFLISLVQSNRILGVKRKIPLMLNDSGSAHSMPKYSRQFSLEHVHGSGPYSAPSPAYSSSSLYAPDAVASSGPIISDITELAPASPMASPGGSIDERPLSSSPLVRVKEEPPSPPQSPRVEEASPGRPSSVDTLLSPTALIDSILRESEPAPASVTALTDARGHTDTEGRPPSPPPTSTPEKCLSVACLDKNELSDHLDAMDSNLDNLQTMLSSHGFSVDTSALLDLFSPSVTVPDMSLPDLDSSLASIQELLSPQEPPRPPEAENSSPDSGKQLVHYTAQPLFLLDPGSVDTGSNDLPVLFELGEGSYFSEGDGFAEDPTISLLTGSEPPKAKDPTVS
CRX, sequence (O43186 whole entry): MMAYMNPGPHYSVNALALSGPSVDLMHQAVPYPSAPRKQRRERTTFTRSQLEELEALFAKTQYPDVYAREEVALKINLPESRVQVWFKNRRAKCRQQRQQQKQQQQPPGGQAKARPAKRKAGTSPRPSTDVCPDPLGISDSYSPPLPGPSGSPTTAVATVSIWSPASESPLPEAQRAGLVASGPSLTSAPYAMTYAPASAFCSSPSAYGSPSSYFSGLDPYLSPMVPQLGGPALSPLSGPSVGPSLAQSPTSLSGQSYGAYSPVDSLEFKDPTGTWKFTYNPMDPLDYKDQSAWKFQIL
ETV5, sequence (P41161 whole entry): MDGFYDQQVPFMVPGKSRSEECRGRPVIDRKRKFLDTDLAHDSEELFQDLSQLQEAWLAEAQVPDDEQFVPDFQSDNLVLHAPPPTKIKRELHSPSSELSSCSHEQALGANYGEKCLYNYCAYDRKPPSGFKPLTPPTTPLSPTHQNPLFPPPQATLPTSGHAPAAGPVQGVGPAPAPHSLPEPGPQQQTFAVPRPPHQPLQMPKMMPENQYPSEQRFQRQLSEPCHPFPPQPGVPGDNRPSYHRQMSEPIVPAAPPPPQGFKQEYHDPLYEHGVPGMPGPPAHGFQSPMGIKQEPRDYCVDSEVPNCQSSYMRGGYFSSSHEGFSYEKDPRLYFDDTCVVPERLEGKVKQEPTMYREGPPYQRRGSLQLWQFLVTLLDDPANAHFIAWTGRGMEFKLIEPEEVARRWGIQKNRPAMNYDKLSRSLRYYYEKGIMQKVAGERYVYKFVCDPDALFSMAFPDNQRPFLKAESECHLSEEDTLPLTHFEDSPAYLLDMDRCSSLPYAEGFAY
ETV1, sequence (P50549 whole entry): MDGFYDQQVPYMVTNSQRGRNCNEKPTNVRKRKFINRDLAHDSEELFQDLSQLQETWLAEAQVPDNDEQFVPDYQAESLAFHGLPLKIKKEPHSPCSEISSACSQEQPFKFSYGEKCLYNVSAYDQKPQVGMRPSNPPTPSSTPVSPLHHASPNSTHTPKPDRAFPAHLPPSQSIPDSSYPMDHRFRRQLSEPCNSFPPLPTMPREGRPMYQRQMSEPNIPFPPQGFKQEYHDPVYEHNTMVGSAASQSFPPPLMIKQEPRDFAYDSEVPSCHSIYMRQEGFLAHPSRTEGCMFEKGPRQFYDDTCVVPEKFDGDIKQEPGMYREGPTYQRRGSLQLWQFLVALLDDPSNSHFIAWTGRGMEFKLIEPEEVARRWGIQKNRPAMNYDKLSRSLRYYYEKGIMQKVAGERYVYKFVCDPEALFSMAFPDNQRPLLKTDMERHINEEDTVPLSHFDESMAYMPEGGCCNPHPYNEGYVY
ELF4, sequence (Q99607 whole entry): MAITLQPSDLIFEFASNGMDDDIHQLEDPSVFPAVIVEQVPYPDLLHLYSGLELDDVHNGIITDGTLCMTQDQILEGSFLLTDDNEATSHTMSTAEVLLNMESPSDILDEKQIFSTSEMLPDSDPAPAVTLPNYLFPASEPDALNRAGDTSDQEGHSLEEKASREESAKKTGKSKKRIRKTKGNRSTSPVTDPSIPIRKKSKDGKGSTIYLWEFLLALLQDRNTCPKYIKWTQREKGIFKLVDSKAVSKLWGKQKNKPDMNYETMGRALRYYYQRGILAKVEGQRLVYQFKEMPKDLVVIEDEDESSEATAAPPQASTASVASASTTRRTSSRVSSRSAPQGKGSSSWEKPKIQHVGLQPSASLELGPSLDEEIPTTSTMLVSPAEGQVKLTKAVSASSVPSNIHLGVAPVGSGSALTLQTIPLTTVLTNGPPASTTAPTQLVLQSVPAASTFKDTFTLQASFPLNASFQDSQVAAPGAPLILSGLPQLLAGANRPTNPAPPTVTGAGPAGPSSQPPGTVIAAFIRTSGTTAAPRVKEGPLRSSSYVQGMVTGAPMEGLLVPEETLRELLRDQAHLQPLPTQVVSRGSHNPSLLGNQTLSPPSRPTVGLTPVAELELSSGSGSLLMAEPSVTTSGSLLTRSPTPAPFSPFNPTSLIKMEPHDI

Sequence: CGGCTC
- binding signal (FEV): 1.33 fold enrichment (6-mer frequency, TF over GST control)
- binding signal (ETV5): 1.28 fold enrichment (6-mer frequency, TF over GST control)
- binding signal (HSF1): 1.21 fold enrichment (6-mer frequency, TF over GST control)
- binding signal (SPIC): 1.23 fold enrichment (6-mer frequency, TF over GST control)
- binding signal (ELF4): 1.35 fold enrichment (6-mer frequency, TF over GST control)
- binding signal (ELK4): 1.22 fold enrichment (6-mer frequency, TF over GST control)
- binding signal (ETV2): 1.42 fold enrichment (6-mer frequency, TF over GST control)
- binding signal (ELF3): 1.48 fold enrichment (6-mer frequency, TF over GST control)
- binding signal (CRX): 1.26 fold enrichment (6-mer frequency, TF over GST control)
- binding signal (ETV1): 1.29 fold enrichment (6-mer frequency, TF over GST control)
- binding signal (ERF): 1.36 fold enrichment (6-mer frequency, TF over GST control)
- binding signal (ETV3L): 1.27 fold enrichment (6-mer frequency, TF over GST control)
- binding signal (ETS2): 1.23 fold enrichment (6-mer frequency, TF over GST control)
- binding signal (SPDEF): 1.42 fold enrichment (6-mer frequency, TF over GST control)
- binding signal (ETV7): 1.25 fold enrichment (6-mer frequency, TF over GST control)
- binding signal (ELF5): 1.27 fold enrichment (6-mer frequency, TF over GST control)
- binding signal (ETV3): 1.29 fold enrichment (6-mer frequency, TF over GST control)
- binding signal (ETV6): 1.23 fold enrichment (6-mer frequency, TF over GST control)

Reference: PMC7862700, “An all-to-all approach to the identification of sequence-specific readers for epigenetic DNA modifications on cytosine”
